From ChEMBL document CHEMBL1961873, “Compounds: GSK PKIS; Assays: Nanosyn kinase panel” (2012)

How the values were obtained:
[1] = target: Glycogen synthase kinase-3 beta (Homo sapiens) (UniProt P49841); settings: at 1 µM;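 also: reported values are mean percent inhibition of GSK3B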
[2] = target: Homeodomain-interacting protein kinase 1 (Homo sapiens) (UniProt Q86Z02); settings: at 0.1 µM
[3] = target: Homeodomain-interacting protein kinase 1 (Homo sapiens) (UniProt Q86Z02); settings: at 1 µM
[4] = target: T1, Homeodomain-interacting protein kinase 4 (Homo sapiens) (UniProt Q8NE63); settings: at 0.1 µM
T1 sequence (whole entry): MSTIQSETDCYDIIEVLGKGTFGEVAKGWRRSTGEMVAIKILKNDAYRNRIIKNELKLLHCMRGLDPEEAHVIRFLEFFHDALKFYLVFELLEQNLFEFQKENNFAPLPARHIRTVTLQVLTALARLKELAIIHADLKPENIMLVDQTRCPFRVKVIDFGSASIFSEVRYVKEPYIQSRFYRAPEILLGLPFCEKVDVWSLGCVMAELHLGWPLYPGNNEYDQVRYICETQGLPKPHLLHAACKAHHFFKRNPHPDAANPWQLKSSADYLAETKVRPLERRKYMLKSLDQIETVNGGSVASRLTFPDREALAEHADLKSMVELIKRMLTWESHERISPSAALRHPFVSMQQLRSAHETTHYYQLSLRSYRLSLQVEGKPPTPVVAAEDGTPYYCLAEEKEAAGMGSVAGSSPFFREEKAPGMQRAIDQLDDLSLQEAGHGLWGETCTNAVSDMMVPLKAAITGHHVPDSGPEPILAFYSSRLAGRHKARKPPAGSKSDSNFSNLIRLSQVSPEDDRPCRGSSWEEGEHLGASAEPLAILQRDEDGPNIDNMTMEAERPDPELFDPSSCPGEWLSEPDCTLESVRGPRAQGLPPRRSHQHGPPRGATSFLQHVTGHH

[5] = target: T1, Homeodomain-interacting protein kinase 4 (Homo sapiens); settings: at 1 µM
[6] = target: Mitogen-activated protein kinase 9 (Homo sapiens) (UniProt P45984); settings: at 0.1 µM
Mitogen-activated protein kinase 9 (Homo sapiens), sequence (P45984 whole entry, looked up): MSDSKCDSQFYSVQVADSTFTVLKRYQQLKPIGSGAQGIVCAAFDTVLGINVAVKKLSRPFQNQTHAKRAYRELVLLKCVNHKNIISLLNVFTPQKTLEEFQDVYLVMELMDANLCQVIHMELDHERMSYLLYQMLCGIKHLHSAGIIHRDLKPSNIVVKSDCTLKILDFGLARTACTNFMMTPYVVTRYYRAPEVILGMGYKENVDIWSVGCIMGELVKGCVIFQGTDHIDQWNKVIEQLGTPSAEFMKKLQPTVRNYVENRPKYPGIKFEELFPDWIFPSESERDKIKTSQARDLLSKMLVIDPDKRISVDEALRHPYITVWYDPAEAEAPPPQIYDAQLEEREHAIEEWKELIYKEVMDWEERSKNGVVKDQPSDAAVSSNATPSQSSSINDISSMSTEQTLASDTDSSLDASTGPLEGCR

[7] = target: Mitogen-activated protein kinase 9 (Homo sapiens) (UniProt P45984); settings: at 1 µM
[8] = target: Mitogen-activated protein kinase 1 (Homo sapiens) (UniProt P28482); settings: at 0.1 µM
Mitogen-activated protein kinase 1 (Homo sapiens), sequence (P28482 whole entry): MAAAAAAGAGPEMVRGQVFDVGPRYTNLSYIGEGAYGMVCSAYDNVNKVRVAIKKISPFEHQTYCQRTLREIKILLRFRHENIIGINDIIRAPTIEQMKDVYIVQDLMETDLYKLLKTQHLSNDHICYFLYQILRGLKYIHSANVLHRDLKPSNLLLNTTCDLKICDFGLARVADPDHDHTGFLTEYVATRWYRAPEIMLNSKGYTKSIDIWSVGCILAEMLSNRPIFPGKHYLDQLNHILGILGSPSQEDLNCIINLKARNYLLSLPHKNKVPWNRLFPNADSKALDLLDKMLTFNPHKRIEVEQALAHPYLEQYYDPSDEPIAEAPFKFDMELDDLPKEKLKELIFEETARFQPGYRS

[9] = target: Mitogen-activated protein kinase 1 (Homo sapiens) (UniProt P28482); settings: at 1 µM
[10] = target: Mitogen-activated protein kinase 3 (Homo sapiens) (UniProt P27361); settings: at 0.1 µM;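 also: each value is a mean inhibition figure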
Mitogen-activated protein kinase 3 (Homo sapiens), sequence (P27361 whole entry): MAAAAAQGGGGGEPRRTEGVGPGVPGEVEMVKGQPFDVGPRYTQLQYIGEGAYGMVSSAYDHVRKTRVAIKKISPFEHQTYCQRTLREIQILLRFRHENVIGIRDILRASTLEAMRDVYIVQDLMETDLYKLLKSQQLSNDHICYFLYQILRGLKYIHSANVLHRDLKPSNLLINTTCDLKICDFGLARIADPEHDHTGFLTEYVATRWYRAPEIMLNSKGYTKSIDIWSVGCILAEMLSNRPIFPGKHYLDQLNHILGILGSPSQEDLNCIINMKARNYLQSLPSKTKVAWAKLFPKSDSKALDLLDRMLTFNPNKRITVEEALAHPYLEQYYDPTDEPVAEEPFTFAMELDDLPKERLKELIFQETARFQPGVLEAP

Homeodomain-interacting protein kinase 1 (Homo sapiens), sequence (Q86Z02 whole entry, looked up): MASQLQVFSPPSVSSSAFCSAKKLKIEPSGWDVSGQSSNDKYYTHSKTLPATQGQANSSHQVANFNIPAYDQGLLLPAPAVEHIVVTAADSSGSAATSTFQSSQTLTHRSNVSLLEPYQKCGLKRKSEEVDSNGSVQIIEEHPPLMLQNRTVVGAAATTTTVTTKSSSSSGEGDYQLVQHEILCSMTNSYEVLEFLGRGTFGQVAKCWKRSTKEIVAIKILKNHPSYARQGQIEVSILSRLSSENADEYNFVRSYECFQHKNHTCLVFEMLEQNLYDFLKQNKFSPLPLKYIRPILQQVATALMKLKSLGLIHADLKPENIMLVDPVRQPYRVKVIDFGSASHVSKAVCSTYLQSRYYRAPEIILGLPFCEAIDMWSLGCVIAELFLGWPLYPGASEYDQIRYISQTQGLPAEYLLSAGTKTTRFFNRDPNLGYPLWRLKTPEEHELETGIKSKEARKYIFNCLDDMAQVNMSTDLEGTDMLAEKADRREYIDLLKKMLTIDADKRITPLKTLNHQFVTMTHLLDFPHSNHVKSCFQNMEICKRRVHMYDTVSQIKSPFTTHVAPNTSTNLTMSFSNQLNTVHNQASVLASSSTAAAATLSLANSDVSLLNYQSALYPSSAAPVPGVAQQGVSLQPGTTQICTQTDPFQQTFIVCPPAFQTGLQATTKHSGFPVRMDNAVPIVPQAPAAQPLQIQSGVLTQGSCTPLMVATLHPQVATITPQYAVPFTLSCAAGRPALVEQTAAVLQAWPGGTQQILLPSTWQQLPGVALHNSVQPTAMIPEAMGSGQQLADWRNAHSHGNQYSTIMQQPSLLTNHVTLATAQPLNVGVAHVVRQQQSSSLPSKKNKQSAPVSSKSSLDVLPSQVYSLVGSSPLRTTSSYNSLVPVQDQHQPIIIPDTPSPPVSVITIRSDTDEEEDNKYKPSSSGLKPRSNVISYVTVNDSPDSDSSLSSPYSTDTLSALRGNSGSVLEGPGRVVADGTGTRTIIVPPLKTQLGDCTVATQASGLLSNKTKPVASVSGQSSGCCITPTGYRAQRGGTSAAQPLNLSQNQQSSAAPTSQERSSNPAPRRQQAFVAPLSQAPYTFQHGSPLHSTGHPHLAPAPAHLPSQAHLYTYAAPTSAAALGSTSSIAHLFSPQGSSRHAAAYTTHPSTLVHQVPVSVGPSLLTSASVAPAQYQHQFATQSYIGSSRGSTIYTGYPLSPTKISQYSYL
Glycogen synthase kinase-3 beta (Homo sapiens), sequence (P49841 whole entry, looked up): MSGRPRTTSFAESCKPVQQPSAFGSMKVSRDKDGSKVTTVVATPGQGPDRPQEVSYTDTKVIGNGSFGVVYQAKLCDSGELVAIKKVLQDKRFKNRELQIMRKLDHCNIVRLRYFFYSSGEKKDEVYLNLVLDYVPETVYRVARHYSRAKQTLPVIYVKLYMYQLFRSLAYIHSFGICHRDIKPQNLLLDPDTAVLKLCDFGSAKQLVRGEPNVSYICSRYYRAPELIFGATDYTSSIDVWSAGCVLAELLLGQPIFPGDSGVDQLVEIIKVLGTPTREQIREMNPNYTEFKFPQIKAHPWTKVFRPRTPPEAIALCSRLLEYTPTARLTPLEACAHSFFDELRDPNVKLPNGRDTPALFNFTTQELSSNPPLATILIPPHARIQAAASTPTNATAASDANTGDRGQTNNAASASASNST

Row | SMILES | inhibition [1] | inhibition [2] | inhibition [3] | inhibition [4] | inhibition [5] | inhibition [6] | inhibition [7] | inhibition [8] | inhibition [9] | inhibition [10]
1 | CS(=O)(=O)CCN(CC#N)Cc1ccc(-c2ccc3ncnc(Nc4ccc(OCc5cccc(F)c5)c(Cl)c4)c3c2)o1 | -0.38% | -6.53% | -4.34% | 0.31% | 2.79% | -0.56% | 2.18% | 3.93% | 1.9% | 1.67%
2 | COc1ccc2cc(-c3c(-c4ccncc4)nc(-c4ccc([S+](C)[O-])cc4)n3C)ccc2c1 (stereo not given) | 9.29% | -1.81% | 1.99% | 0.14% | -0.51% | 1.55% | 4.27% | 1.94% | 2.54% | 4.68%
3 | COc1cc(C=NNc2ncnc3c2cnn3-c2ccccc2)ccc1O | 78.1% | 3.83% | 28.3% | 10.8% | 39.6% | 2.12% | 6.67% | 2.39% | 2.08% | 1.28%
4 | CCn1c(-c2nonc2N)nc2cncc(C(=O)N3CCNCC3)c21 | 1.94% | -1.03% | 0.35% | -0.43% | 0.6% | 5.31% | 8.83% | 8.16% | 7.48% | 6.65%
5 | COC(=O)Nc1nc2cc(Oc3cccc(NC(=O)Nc4cc(C(F)(F)F)ccc4F)c3)ccc2[nH]1 | 6.36% | -3.75% | -1.32% | -1.03% | 11.4% | 2.79% | 1.58% | -0.65% | 0.3% | -0.17%
6 | CC1=C(C(=O)Nc2ccc3[nH]ncc3c2)C(c2ccc(F)cc2)NC(=O)N1 (stereo not given) | 1.6% | -0.95% | -0.69% | -0.2% | -0.66% | 1.75% | 0.78% | 1.62% | 4.83% | 2.23%
7 | Cn1cc(C=C2C(=O)Nc3cccnc32)c2ccccc21 | 8.9% | -0.99% | 13.8% | 1.64% | 15.2% | 3.04% | 6.24% | 2.02% | 2.73% | 2.22%
8 | Cc1ccc(C(=O)NC2CCCCC2)cc1-c1ccc(C(=O)NCC2CC2)cc1 | 0.33% | -0.44% | 1.1% | 1.23% | 3.16% | 5.74% | 6.33% | 3.78% | 4.11% | 2.55%
9 | Cc1ccc(NC(=O)c2ccnc(N3CCCC3)c2)cc1-c1ccc(C(=O)NCC2CC2)cc1 | 3.68% | -4.3% | -2.16% | -1.31% | 2.09% | 2.66% | 6.82% | 4.25% | 6.09% | 2.96%
10 | NS(=O)(=O)c1ccc(N/N=C2\C(=O)Nc3ccc(C(=O)NCCc4c[nH]cn4)cc32)cc1 | 86.6% | 9.13% | 48.9% | 3.77% | 20.2% | 3.56% | 9.28% | 1.92% | 17.6% | 5.33%
11 | O=C1NC(=O)C(c2cccc(Cl)c2)=C1Nc1ccc(O)c(Cl)c1 |  | -2.68% | 1.28% | -1.68% | 0.62% | 3.34% | 1.38% | -0.66% | 1.91% | 2.05%
12 | CN1CCC(C(=O)Nc2n[nH]c3nnc(-c4ccccc4)cc23)CC1 |  | 3.96% | 9.2% | 0.93% | 4.44% | 4.37% | 5.52% | 7.18% | 5.71% | 5.71%
13 | CC(=O)Nc1cccc(C#Cc2cncnc2Nc2ccc(OCc3cccc(F)c3)c(Cl)c2)n1 | 3.63% | 1.74% | 3.28% | 0.85% | 1.32% | -0.98% | -1.17% | -0.75% | -1.7% | -0.64%
14 | COc1cc2c(cc1Nc1nc(N3CCc4ccccc43)c3cc[nH]c3n1)N(C(=O)CN(C)C)CC2 | 0.72% | -1.15% | 2.7% | 1.42% | 2.99% | 1.11% | 1.82% | 0.85% | 2.12% | 2.89%
15 | NC(=O)c1ccc(-c2nc(-c3ccccn3)c(-c3ccc4c(c3)OCO4)[nH]2)cc1 | 6.9% | -0.15% | 2.8% | 1.68% | 1.67% | 1.97% | 5.34% | 2.52% | 1.22% | 1.34%
16 | [O-][S+]1CCN(Cc2ccc(-c3ccc4ncnc(Nc5ccc(OCc6ccccc6)c(F)c5)c4c3)o2)CC1 | 1.56% | -3.01% | 2.83% | 1.06% | 5.51% | 4.53% | 4.55% | 0.52% | 2.92% | 1.89%
17 | COc1cccc(-n2ncc3c(N/N=C/c4cccc(F)c4)ncnc32)c1 | 72.7% | -2.11% | 20.6% | 0.87% | 21.3% | 1.23% | 4.69% | 1.94% | 3.29% | 1.61%
18 | COc1ccc(COc2ccc(Cc3cnc(N)nc3N)cc2OC)cc1 |  | -1.6% | 0.13% | 2.52% | 4.49% | 0.2% | 0.51% | -1.03% | -0.13% | 0.6%
19 | Cc1nn(C)c2cc(N(C)c3ccnc(Nc4cccc(S(N)(=O)=O)c4)n3)ccc12 | 5.82% | -3.06% | -2.18% | -1.56% | 4.09% | 3.35% | 10.2% | 2.91% | 4.88% | 2.88%
20 | Fc1cccc(COc2ccc(Nc3ncnc4sc(-c5cccs5)cc34)cc2Cl)c1 | 5.88% | -5.41% | 2.04% | 0.33% | 1.31% | 0.62% | 1.01% | 2.17% | 1.6% | 1.1%
21 | CC1=C(C(=O)Nc2ccc3[nH]ncc3c2)C(c2ccc3ccccc3c2)CC(=O)N1 (stereo not given) | 7.81% | 1.49% | 4.61% | 1.02% | 4.03% | 0.73% | 2.65% | 5.52% | 39.5% | 3.92%
22 | COc1cc2ncn(-c3cc(OCc4ccccc4C(F)(F)F)c(C(N)=O)s3)c2cc1OC | 7.21% | -1.28% | 4.22% | 10.1% | 40.6% | 1.63% | 2.16% | 4.18% | 6.38% | 5.3%
23 | Nc1nc(-c2ccc3c(c2)C(=Cc2cc(Br)c(O)c(Br)c2)C(=O)N3)cs1 | 4.42% | -1.1% | 4.76% | 0.92% | 11.3% | -3.8% | -4.58% | -2.57% | -2.89% | -0.09%
24 | Cc1cccc(-c2n[nH]cc2-c2ccc3ncccc3n2)n1 | 0.05% | -0.8% | 6.4% | -0.32% | 0.37% | 1.26% | -0.31% | 0.39% | 1.2% | 3.13%
25 | CC1=C(C(=O)Nc2ccc3[nH]ncc3c2)C(c2ccc(Cl)c(Cl)c2)CC(=O)N1 (stereo not given) | 4.85% | 0.46% | -2.51% | 1% | 4.37% | 1.22% | 2.79% | 3.85% | 27.4% | 2.47%
26 | O=C1NC(=O)C(N2CCc3ccccc32)=C1c1ccc(Cl)cc1 |  | 0.01% | 1.33% | -0.41% | 2.92% | 3.51% | 5.32% | 3.12% | 5.91% | 5.26%
27 | NS(=O)(=O)c1cccc(-c2ccc3c(NC(=O)C4CC4)n[nH]c3c2)c1 |  | -0.23% | 0.61% | 0.1% | 1.04% | -7.07% | -5.26% | -2.53% | -5.17% | 0.73%
